Compound activity deposited in PubChem BioAssay by Johns Hopkins Ion Channel Center.
KCNQ2 enhance: potentiators of rat KCNQ2 potassium channel | CHO-K1 KCNQ2, FluxOR thallium flux fluorescence; hits give high values | B-score at 10 µM | actives 0.54% (n = 310,000) | AID 2239;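 active = fluorescence ratio B-score at least 3 SD of library B-scores, with initial fluorescence B-score within 3 of them, cut at about 5.3 in these data; same plate scores as AID 2156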;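 note: B-score of peak minus minimum over baseline fluorescence ratio after K+ and Tl+ stimulus; positive B-score means potentiation of KCNQ2 with more thallium influx and brighter signal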
Target sequence (O88943 whole entry, looked up): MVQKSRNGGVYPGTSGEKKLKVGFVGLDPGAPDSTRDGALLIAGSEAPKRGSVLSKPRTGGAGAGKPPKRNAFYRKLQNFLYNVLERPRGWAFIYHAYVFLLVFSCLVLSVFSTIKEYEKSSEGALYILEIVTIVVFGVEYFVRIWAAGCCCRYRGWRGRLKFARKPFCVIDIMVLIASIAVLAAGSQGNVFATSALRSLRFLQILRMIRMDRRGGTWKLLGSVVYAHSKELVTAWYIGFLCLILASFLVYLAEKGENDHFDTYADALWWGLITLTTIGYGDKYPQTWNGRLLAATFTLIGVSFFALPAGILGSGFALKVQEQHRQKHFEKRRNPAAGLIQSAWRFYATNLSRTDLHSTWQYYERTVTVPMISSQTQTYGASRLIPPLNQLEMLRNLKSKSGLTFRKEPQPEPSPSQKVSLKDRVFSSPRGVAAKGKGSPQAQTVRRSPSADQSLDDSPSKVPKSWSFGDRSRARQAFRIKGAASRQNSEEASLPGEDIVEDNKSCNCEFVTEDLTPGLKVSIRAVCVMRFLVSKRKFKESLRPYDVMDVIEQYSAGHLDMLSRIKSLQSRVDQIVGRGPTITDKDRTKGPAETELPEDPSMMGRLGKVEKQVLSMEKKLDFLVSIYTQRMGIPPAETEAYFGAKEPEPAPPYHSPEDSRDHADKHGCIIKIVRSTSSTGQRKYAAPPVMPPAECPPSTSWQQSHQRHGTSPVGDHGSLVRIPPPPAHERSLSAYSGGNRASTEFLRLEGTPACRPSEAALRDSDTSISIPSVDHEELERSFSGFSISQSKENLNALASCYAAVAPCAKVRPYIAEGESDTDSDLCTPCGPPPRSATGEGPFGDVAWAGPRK
KCNQ2 block: inhibitors of rat KCNQ2 potassium channel. actives 1.1% (n = 310,000). AID 2156. B-score at 10 µM. CHO-K1 KCNQ2, FluxOR thallium flux, 20 min; hits give low values;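 active = fluorescence ratio B-score at most minus 3 library SDs, with starting brightness B-score within 2 library SDs, cut at about -5.5 in these data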
Kir21 confirm: confirmation of mouse Kir2.1 potassium channel inhibitors; shares compounds with KCNQ2 enhance; Kir2.1-expressing cells, FluxOR thallium flux fluorescence; hits give low values; Tl flux remaining, % of negative control (hits give low values), % at 10 µM; actives 41% (n = 2,300); AID 2032;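 active = Primary-screen hit whose thallium flux fell at least 3 control SD below untreated wells in both duplicates, with normal baseline fluorescence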
HEK293 ctr: parental HEK293 activity in Kir2.1 inhibitor counter-screen; shares compounds with KCNQ2 enhance; parental HEK293 cells, FluxOR thallium flux fluorescence; 0% = unstimulated blank wells; FluxOR signal as % of negative control (100 = no effect), % at 10 µM; AID 2105; actives 19% (n = 2,300);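 active = dye signal at least 3 control SD above or below untreated wells in both duplicates, raw fluorescence within 3, either direction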;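 note: percent is based on the flux ratio of peak minus minimum fluorescence over baseline F0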
CHO-K1 ctr: alters thallium flux in parental CHO-K1 cells, KCNQ2 counter-screen; actives 43% (n = 1,200); shares compounds with KCNQ2 enhance; FluxOR thallium flux fluorescence; zero = vehicle mean+3SD, 100% = vehicle-minus-blank window; activity increase over 3SD of controls, % at 10 µM; AID 2282;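 active = signal rise of at least 3 SD above the untreated control mean, in both duplicate wells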;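 note: counter screen of KCNQ2 potentiator hits so any rise reflects channel-independent effects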
KCNQ1 sel pot: tests whether KCNQ2 potentiators also act on human KCNQ1; shares compounds with KCNQ2 enhance; CHO KCNQ1 stable, FluxOR thallium flux fluorescence; beyond 3SD, as % of vehicle-control signal; activation over 3SD threshold, % at 10 µM; actives 28% (n = 1,200); AID 2283;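 active = fluorescence ratio rise of at least 3 SD of vehicle wells above their mean, in both replicate wells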
KCNQ2 pot conf: confirmation of rat KCNQ2 potassium channel potentiators. shares compounds with KCNQ2 enhance. CHO-KCNQ2 cells, FluxOR thallium flux fluorescence. potentiation, less the hit threshold, % at 10 µM. actives 68% (n = 1,200);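 active = fluorescence ratio rising 3 SD or more over the vehicle control mean in both replicates, plus primary screen hit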;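 note: peak minus minimum thallium fluorescence divided by baseline after K/Tl stimulus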
Kir21 spec: tests whether KCNQ2 potentiators also affect mouse Kir2.1 | actives 2% (n = 1,200) | HEK293 Kir2.1, FluxOR thallium flux fluorescence | activity over 3SD threshold, % at 10 µM | shares compounds with KCNQ2 enhance;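 active = fluorescence ratio rise of at least 3 SD above the vehicle-control mean, seen in both replicates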
KCNQ2 W236L MoA: potentiates the retigabine-insensitive rat KCNQ2 W236L mutant channel | shares compounds with KCNQ2 enhance | CHO KCNQ2-W236L, automated patch clamp current | current increase over 3SD of negative controls (%), hits give high values, % at 25 µM | actives 10% (n = 940) | AID 2558;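 active = current increase at least 3 SD of the untreated controls above them in both duplicate recordings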
A number is an active result; . = inactive; / = no result shown. Most compounds without a hit are left out; they make up all but 1.6% or so of the library.

SMILES	KCNQ2 enhance	KCNQ2 block	Kir21 confirm	HEK293 ctr	CHO-K1 ctr	KCNQ1 sel pot	KCNQ2 pot conf	Kir21 spec	others
Cc1ccc(N2CC(C(=O)Nc3cccnc3)CC2=O)cc1C (configuration not stated)	.	.	/	/	/	/	/	/
CCOC(=O)C1=C(Cn2cnc3ccccc32)NC(=O)NC1c1cc(C)ccc1C (configuration not stated)	6.61	.	.	52.5%	.	.	.	.	KCNQ2 W236L MoA=.
CCOC(=O)c1c(NS(=O)(=O)Cc2ccccc2)sc2c1CCCC2	/	.	.	337.5%	/	/	/	/
CCN(Cc1ccc(OC)c(COC)c1)CC1CCCN(CCc2cccc(F)c2)C1 (configuration not stated)	/	.	/	/	/	/	/	/
CC(Cc1ccccc1)NC(=S)CN1CCCC1=S (configuration not stated)	/	.	/	/	/	/	/	/
COc1ccc2[nH]c3c(N4CC(C)OC(C)C4)ncnc3c2c1 (configuration not stated)	.	.	/	/	/	/	/	/
O=C(CCC1CCCCC1)Nc1ccccc1-c1ccccc1	11.6	.	.	.	38.3	.	74.1	.	KCNQ2 W236L MoA=.
Cc1ccc(C(=O)CSc2cc(C)nc(SCC(=O)c3ccccc3)n2)cc1	/	.	/	/	/	/	/	/
CCSC(=S)c1c(C)[nH]n(-c2ccccc2)c1=O	7.04	.	.	221.5%	.	.	.	.	KCNQ2 W236L MoA=.
CC(C)[C@H](NC(=O)N1c2ccccc2NC(=O)[C@@H]1C(C)C)C(=O)N[C@@H](Cc1c[nH]c2ccccc12)C(=O)O	.	.	/	/	/	/	/	/
CCC(C(=O)NNC(=O)c1cnccn1)c1ccccc1 (configuration not stated)	.	.	/	/	/	/	/	/
CC(=C/c1ccccc1)/C=N/Nc1nc(N2CCCCC2)nc(N2CCCCC2)n1	/	.	/	/	/	/	/	/
CN(CC(=O)Nc1ccccc1Sc1ccccc1)Cc1nc2ccccc2c(=O)[nH]1	/	.	/	/	/	/	/	/
CCCCN(C(=O)CCn1c(=O)oc2ccccc21)c1ccccc1	/	.	49%	.	/	/	/	/
CC(NC(=O)CCc1ccccc1)c1ccc2c(c1)OCO2 (configuration not stated)	8.5	.	.	.	.	.	45	.	KCNQ2 W236L MoA=.
Cc1cc(C)c(C)c(S(=O)(=O)NCC(=O)Nc2ccccc2F)c1C	/	.	66.0%	.	/	/	/	/
CCCC(=O)Nc1ccc(C(=O)NNC(=O)c2ccco2)cc1	.	.	/	/	/	/	/	/
COc1ccc(OC)c(S(=O)(=O)Nc2c(NC3CCCCC3)c3ccccc3oc2=O)c1	.	.	/	/	/	/	/	/
COc1ccccc1N(C)S(=O)(=O)c1ccc(C(=O)OCC(=O)NCCC2=CCCCC2)cc1	.	.	/	/	/	/	/	/
CC(=O)Nc1cccc(NC(=O)CS(=O)(=O)c2cn(CC(=O)N(C(C)C)C(C)C)c3ccccc23)c1	/	.	/	/	/	/	/	/
S=C(NCc1ccccc1)NCc1cccc(Cl)c1	/	.	/	/	/	/	/	/
COc1ccc(C(=O)CSc2nc(C(C)(C)C)nc3ccccc23)cc1	13	.	/	/	.	60	20	.	KCNQ2 W236L MoA=.
Cc1ccccc1C(=O)NNC(=O)C1CC(=O)N(Cc2ccccc2)C1 (configuration not stated)	/	.	/	/	/	/	/	/
CC(C)OC(=O)c1c(NS(=O)(=O)c2ccccc2)sc2c1CCCC2	.	.	.	.	/	/	/	/
O=C(O)COc1ccccc1/C=N/NC(=O)CSc1nc2ccccc2n1Cc1ccccc1Cl	.	.	.	73.0%	/	/	/	/
SMILES	KCNQ2 enhance	KCNQ2 block	Kir21 confirm	HEK293 ctr	CHO-K1 ctr	KCNQ1 sel pot	KCNQ2 pot conf	Kir21 spec	others
COc1cc(OC)cc(C(=O)Nc2ccc(N(C)C)c3ccccc23)c1	.	.	/	/	/	/	/	/
CC1CCCCC1NC(=S)NC(=O)c1sc2ccccc2c1Cl (configuration not stated)	.	.	/	/	/	/	/	/
CCCCn1c(Cn2nc(C(=O)O)c3ccccc3c2=O)nc2cc(S(N)(=O)=O)ccc21	.	.	/	/	/	/	/	/
COc1ccc(C)cc1NC(=O)C(=O)NNC(=O)c1ccco1	15	.	.	359%	3.4	.	54	.	KCNQ2 W236L MoA=.
O=C(OCc1cncs1)c1ccccc1	.	.	/	/	/	/	/	/
Cc1onc(-c2ccccc2Cl)c1C(=O)Nc1ccc(N2CCOCC2)cc1	/	.	/	/	/	/	/	/
CC(NC(=O)NC1CCCCC1)c1ccc2c(c1)OCO2 (configuration not stated)	21	.	.	.	12	.	62	.	KCNQ2 W236L MoA=.
COc1cccc(N(CC(=O)NC2CCCC2)C(=O)CCC(=O)Nc2cc(C)on2)c1	/	.	/	/	/	/	/	/
